Shown are actives, neighbours in structure and some others; about 32% of the full set was active somewhere.
CYP2C19 act: cytochrome P450 2C19 (human) activation | AID 1025 | 96,000 tested, under 10 active | activation factor at 5 µM | recombinant CYP2C19, luciferin-H EGE luminescence; stronger effect = higher value; 0 = fully inhibited enzyme, 1 = untreated enzyme;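 active = activation factor of at least 2 at 5 µM in the primary screen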;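 also: 0 = wells with 2.5 mM tranylcypromine and 1 = vehicle-only wells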
Target sequence (P33261 whole entry, looked up): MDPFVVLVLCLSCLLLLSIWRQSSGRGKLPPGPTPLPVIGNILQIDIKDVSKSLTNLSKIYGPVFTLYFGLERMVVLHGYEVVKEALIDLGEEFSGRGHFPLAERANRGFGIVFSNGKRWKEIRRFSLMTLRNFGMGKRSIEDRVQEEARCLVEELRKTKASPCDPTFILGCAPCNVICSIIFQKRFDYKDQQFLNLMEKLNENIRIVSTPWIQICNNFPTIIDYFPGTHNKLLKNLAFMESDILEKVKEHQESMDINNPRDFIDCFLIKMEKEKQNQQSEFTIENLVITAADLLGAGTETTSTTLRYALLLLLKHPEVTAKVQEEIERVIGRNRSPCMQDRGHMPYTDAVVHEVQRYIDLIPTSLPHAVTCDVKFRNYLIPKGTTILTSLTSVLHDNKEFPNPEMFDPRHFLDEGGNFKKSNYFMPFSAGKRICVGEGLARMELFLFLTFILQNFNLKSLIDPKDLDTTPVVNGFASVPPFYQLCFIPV
CYP2C9 act: increases human cytochrome P450 2C9 activity | 96,000 tested, 1.4% active | AID 1024 | activation factor at 5 µM | recombinant CYP2C9, luciferin-H conversion, luminescence; stronger effect = higher value; factor 1 = untreated enzyme, 0 = blocked;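 active = activation factor of 2 or more for CYP2C9 at a 5 µM dose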;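 also: 0 = sulfaphenazole-blocked wells and 1 = vehicle-only wells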
PostGolgi yeast: growth inhibition of a yeast mutant, post-Golgi transport screen | post-Golgi transport phenotypic cell assay | 98,000 tested, 0.9% active | inhibition, % at 10 µM;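 also: yeast cells grown in 1536-well plates; yeast grown about 18 h at 30C before absorbance read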
CYP2C9 inhib: blocks human cytochrome P450 2C9 | P11712 | CYP2C9 Supersomes, luciferin-H conversion, luminescence | inhibition, % at 5 µM | 96,000 tested, 20% active | AID 777;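 active = blocking of liver enzyme CYP2C9 beyond about 50% at 5 µM, limit read from the data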
PostGolgi ctrl: inhibits growth of the yeast control strain. AID 738. efflux-deficient yeast background strain, growth absorbance A615, 16 h. 98,000 tested, 5% active. inhibition, % at 10 µM
CYP2C19 inh: inhibitors of human CYP2C19; inhibition, % at 5 µM; P33261; 96,000 tested, 21% active; CYP2C19 Supersomes, luciferin-H EGE luminescence, 30 min;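 active = CYP2C19 inhibition above a set limit at 5 µM in the primary screen, cut at about 50% in these data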;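 also: plate controls were negative control wells for no effect and 2.5 mM tranylcypromine positive control for full effect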
* hit, by the source's call; nt = not tested or not shown. Rule as the data show it, unless noted: active = inhibition above about 30%; inactive = the rest.

SMILES	CYP2C19 act	CYP2C9 act	PostGolgi yeast	CYP2C9 inhib	PostGolgi ctrl	CYP2C19 inh
CCCCCCCCNC(=O)CCNC(=O)c1ccc(C(C)(C)C)cc1	0.4	0.5	17	52*	14	55*
CC(=O)Nc1ccc(S(=O)(=O)NCCc2cc3c(C)ccc(C)c3[nH]c2=O)cc1	1.2	0.8	-11	15	-6	-18
N#Cc1c(N)nc2c(c1-c1ccc3c(c1)OCO3)CCCCCC2	0.7	0.8	0	15	12	35
CCc1cc(/C(Cc2ccc3ccccc3n2)=N\O)c(O)cc1O	0.1	0.3	-4	73*	13	90*
CN(C)c1ccc(C(=S)N2CCCCCC2)cc1	0.5	0.8	1	20	15	53*
COC(=O)CSc1c(-c2ccccc2)c2cc(Cl)ccc2[nH]c1=O	0.7	0.7	2	32	28	34
COc1ccc2[nH]c(=O)c(CN(Cc3ccco3)Cc3nnnn3Cc3ccccc3)cc2c1	0.9	1	28	-4	4	12
Clc1cccc(CON/C=N/c2ncnc3sccc23)c1	0.2	0.5	21	50*	35*	80*
c1ccc2c(c1)CCCN2Cc1nnnn1CC1CCCO1 (stereo not drawn)	0.6	0.9	-9	8	-11	45
Fc1ccc(-c2nnc(CN3CCC(c4nc5ccccc5s4)CC3)o2)cc1	0.9	0.8	16	20	38*	7
Cc1c(C)n(Cc2ccccc2)c2ncnc(N)c12	0.6	0.8	3	24	4	45
CC(=O)Nc1cccc(NS(=O)(=O)c2cccc3nsnc23)c1	0.4	0.6	-2	37	8	57*
Clc1ccccc1CNc1ncnc2nc[nH]c12	1	1.1	7	-14	16	4
CCOC(=O)C1CCN(C(=O)CSc2cc(=O)n(CC)c3ccccc23)CC1	0.4	0.8	18	20	-4	60*
Cc1[nH]c2ccccc2c1C1(O)C(=O)N(C(C)C)c2ccccc21 (stereo not drawn)	0.1	0.9	-14	6	28	95*
Cc1ccccc1NC(=O)C(C#N)Cc1cccnc1 (stereo not drawn)	0.8	0.9	8	11	8	23
Cc1c(C)n(CC(O)CN2C(=O)c3ccccc3S2(=O)=O)c2ccccc12 (stereo not drawn)	0	0	2	97*	33*	98*
CN(C)CCNc1ncnc2c1cnn2-c1ccc(Cl)cc1	1	1	-2	-5	1	4
CCOC(=O)CS(=O)(=O)c1nc(-c2ccccc2)cc(C(F)(F)F)n1	0.5	0.4	nt	59*	nt	45
CC(C)C(CO)NC(=O)CC(=O)NC(CO)C(C)C (stereo not drawn)	1	0.9	-4	7	1	0
CCn1c(-c2ccc(F)cc2)n[nH]c1=S	0.8	0.8	-2	17	17	18
Cc1sc2ncnc(NCCN3CCOCC3)c2c1C	1	0.8	8	17	8	-2
CC(=O)Nc1ccccc1C(=O)N1CCc2ccccc21	0.8	1.2	-22	-18	11	16
CCOC(=O)CSc1ccc2nnc(-c3ccncc3)n2n1	nt	nt	-1	nt	-1	nt
Cc1c(C#N)c2ccccc2n1CC(=O)O	nt	nt	-4	nt	-1	nt
SMILES	CYP2C19 act	CYP2C9 act	PostGolgi yeast	CYP2C9 inhib	PostGolgi ctrl	CYP2C19 inh
CC(NC(=O)Cc1ccccc1)c1nc2ccccc2[nH]1 (stereo not drawn)	1	1.1	-3	-5	33*	0
CCOC(=O)c1cccc(NC(=O)CSc2nc3cccnc3n2C)c1	0.4	0.5	-3	49	25	58*
CCC(C)[C@@H](NC(=O)OC(C)(C)C)c1nnc(S(=O)(=O)Cc2cccc(C)c2)o1 (stereo partly drawn)	0.8	0.8	15	17	52*	22
COC(=O)CC/C(O)=C1\C(=O)CC(C)(C)CC1=Nc1ccccc1OC	0.7	0.9	8	14	2	32
Cc1ccc(S(=O)(=O)Cc2ccc(C(=O)OCc3ccccc3)cc2)cc1	0.9	0.8	-4	23	35*	12
O=C1CN(C(=O)c2ccc(Br)o2)C(c2ccccc2)c2cc(Cl)ccc2N1 (stereo not drawn)	0.1	0	-15	100*	26	86*
COc1ccc(OC)c(-c2cc(C(=O)N3CCc4ccccc4C3)no2)c1	0.5	1.7	-1	-73	41*	47
O=C(NCc1cccnc1)Nc1cccc(NC(=O)NCc2cccnc2)c1	0.9	0.9	3	14	7	6
O=C1N2c3ccccc3CCc3cccc(c32)C1(O)C(F)(F)F (stereo not drawn)	0.5	0.7	1	34	50*	52*
COc1ccc(S(=O)(=O)Cc2ccc(C(=O)N3CCN(C(=O)c4ccco4)CC3)o2)cc1	0.8	0.2	-6	80*	4	18
CCOC(=O)c1cccc(NC(=O)Cn2c(CC(=O)NC)nc3ccccc32)c1	0.8	0.3	-1	71*	7	25
O=C(Nc1ccccc1)N(CCCN1CCOCC1)Cc1ccccc1F	0.9	0.8	4	25	6	13
Cc1nnc(SCc2nc3ccccc3s2)n1-c1ccccc1	nt	nt	3	nt	22	nt
CC(C)n1nc(C(=O)NCCc2ccc(S(N)(=O)=O)cc2)c2ccccc2c1=O	0.9	0.4	0	63*	14	9
O=C(Nc1ccc(N2CCCCC2)c(Cl)c1)c1ccc(N2CCOCC2)c([N+](=O)[O-])c1	0.5	0.6	0	42	1	52*
Cc1ccc(CNC(=O)C2CCC(=O)N2C2CCCCC2)cc1 (stereo not drawn)	0.7	1	1	-2	1	32
COC(=O)CSc1nnc(-c2ccccn2)n1Cc1ccco1	nt	nt	4	nt	10	nt
COc1cc2c(C#N)c(N3CCN(c4ccccc4OC)CC3)nc(N)c2c(N)n1	0	0.3	17	68*	36*	100*
COCCN(C(=O)Nc1ccccc1)c1ccccc1C	nt	nt	10	nt	4	nt
CN(CC(=O)Nc1ccccc1C(=O)N1CCCC1)S(=O)(=O)c1ccc(Br)cc1	0.8	0.5	9	46	3	25
CCn1c(=N)n(CCO)c2ccccc21	1	1	-1	-1	-4	-1
CCN(C1CCCCC1)S(=O)(=O)c1ccc(OC)c(C)c1	0.2	2.1*	14	-109	35*	75*
C/C(=N\OC(=O)NC(C)C)c1sc(-c2ccccc2)nc1C	1	0.8	-3	17	18	-2

Screening results as filed in PubChem BioAssay.
